The results in this text go back to PubChem BioAssay (NCI).

Where “and” joins values, the source holds several entries; their conditions need not be identical. Equal values may be shown once. The panel holds about 83,000 compounds, 20% with a hit somewhere; the sample as a whole holds those more often.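 The test compound was applied at a single concentration to cells in 96-well plates for 48 hours, and percent growth was recorded.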 A number with no mark means an inactive call. Calls of active or inactive are those of the source. Rule for the calls: active = growth percent below 10; inactive = the rest.

The test relates to MDA-MB-468 breast. The test is described as follows: NCI-60 one-dose screen, 48 h (100 = growth as untreated, 0 = no growth, -100 = all killed). The conditions noted are these: 10 µM unless noted.
In the case of `CNC(=O)c1cc(Oc2ccc3nc(NC(=O)Nc4ccc(Cl)c(C(F)(F)F)c4)sc3c2)ccn1`, the growth was -5.09% (active).

With `COC(=O)CSc1ccc(Cl)cc1`, the growth was 126%.

For the molecule `Cc1ccc(NCc2cn(-c3ccc(C(=O)O)cc3)nc2-c2ccc(C(=O)O)cc2)cc1`, the growth was 120%.

Regarding `O=C(NCCOCCOCCOCCNC(=O)c1cc2c(o1)C(=O)c1ccccc1C2=O)NC12CC3CC(CC(C3)C1)C2`, the growth is -33.8% (active).

Regarding `CNC(=O)c1cc(N2CCc3cc(NC(=O)Nc4ccc(N5CCOCC5)c(C(F)(F)F)c4)ccc32)ccn1`, the growth is 49.6%.

On to `O=C(/C=C/c1cc(CN2CCOCC2)c(O)c2ncccc12)c1cc(CN2CCOCC2)c(O)c2ncccc12`, for which the growth is 4.37% (active).

`COc1ccc(-n2nc(C(=O)NCC(=O)Nc3nc4cc(OC)ccc4s3)c3ccccc3c2=O)cc1`: the growth was -8.37% (active).

Turning to `COc1cnc2c(c1)C(=O)c1c-2n(CCCNC(C)C)c(=O)c2cc(Cl)ccc12`, the growth is 17.7%.

With `O=[N+]([O-])c1ccc(Oc2cc(Cl)c(Cl)cc2Cl)c(C(F)(F)F)c1`, the growth is 100%.

For `COc1cc(/C=C2\Oc3cc(OCCCN4CCCC4)ccc3C2=O)cc(OC)c1`, the growth is 42.3%.

On to `O=C(/C(=C/c1ccccc1)CN1CCCCC1)c1ccccc1`, for which the growth is -72.8% (active).

`Cc1nc2n[nH]c(N)c2nc1C`: the growth was 100%.

Take `CC(=O)c1cc(C(=O)c2ccc3c(c2)Sc2ccccc2N3)n2ccccc12`: the growth was 3.96% (active).

As for `CN(CC(=O)N(Cc1ccc(C2CCCCC2)cc1)c1ccc(C(=O)NO)cc1)S(=O)(=O)c1c(F)c(F)c(F)c(F)c1F`, the growth is -36.3% (active).

On to `NC(=O)c1cnc(Nc2cccc(N)c2)nc1NCCCNC(=O)C1CCC1`, for which the growth was 52.9%.

Regarding `O=[N+]([O-])c1ccc(N/N=C/c2c(O)ccc3ccccc23)nc1`, the growth was 36.9%.

Regarding `Cn1c(=O)[nH]c(=O)c2nc(CCC(=O)NCCC(=O)O)c(=O)[nH]c21`, the growth is 102%.

Turning to `COc1cc(-c2nn(-c3ccc(Br)cc3)cc2C(=O)O)ccc1O`, the growth was 103%.

`C=C(C)[C@@H]1CC[C@]2(C(=O)NCC(=O)OC)CC[C@]3(C)[C@H](CC[C@@H]4[C@@]5(C)Cc6c([nH]c7ccccc67)C(C)(C)[C@@H]5CC[C@]43C)[C@@H]12`: the growth was 55.1%.

With `NNC(=O)N/N=C1\C(=O)N(c2nccs2)C(=O)C(=O)C1c1nc2ccccc2s1` (centres undefined), the growth is 106%.

On to `COc1cc(-c2cc(/C=C3\CCCCC3=O)[nH]n2)cc(OC)c1OC`, for which the growth is 85.2%.

For the molecule `CCNC(=O)OCCc1c2ccccc2nc2ccccc12`, the growth was 108%.

`CCOC(=O)c1cc2c(n1Cc1cc(OC)cc(OC)c1Br)-c1nc(NC(C)=O)sc1CCC2`: the growth is 77.7%.

As for `Cn1cc(-c2ccc3cc(-c4ccc(CC(=O)Nc5cc(C(C)(C)C)on5)cc4)cnc3c2)cn1`, the growth was 30.7%.

Take `O=C1/C(=C\c2ccccn2)c2ccccc2N1c1c(Cl)cccc1Cl`: the growth was -17.2% (active).

`CCN(CC)CCC(CNc1c(C)cnc2cc(Cl)ccc12)c1ccc(Cl)cc1` (centres undefined): the growth is 19.3%.

With `O=C(O)c1ccccc1Cc1ccc(F)c2ccccc12`, the growth was 110% and 102%.

`N#Cc1c2c([nH]c(=O)c1C(N)=O)CCCCC2`: the growth was 109%.

Turning to `C=CCCCC(=O)CCC(=O)OCC1O[C@@H](O[C@@H]2C(O)[C@@H](OC(C)=O)C(C)O[C@H]2O[C@H](CC=C)CCCCC)C(O)[C@@H](OC(=O)/C(C)=C/C)[C@@H]1OC(=O)/C=C/c1ccccc1` (some centres undefined), the growth is -23.6% (active).

Take `CN(C)CCCN1c2ccccc2CCc2ccc(Cl)cc21`: the growth is -21.6% (active).

On to `CC(=O)OCCC/C(=C\c1ccc2ccccc2c1)[N+](=O)[O-]`, for which the growth is -55.4% (active).

In the case of `O=C1Nc2ccccc2/C1=C/c1ccc(OCC(=O)c2ccccc2)cc1`, the growth was 94.6%.

On to `C=C1C(=O)O[C@H]2[C@H]1CC/C(COC(=O)NCc1ccc(Cn3c(=O)sn(CCCC)c3=O)cc1)=C\CC[C@@]1(C)O[C@@H]21`, for which the growth is 12.2%.

With `O=c1cc(-c2ccccc2)nc2sc(-c3c[nH]c4ccc(Br)cc34)nn12`, the growth was 87.2%.

As for `COCCOCCOCc1n(Cc2ccc3ccccc3n2)c2ccccc2[n+]1Cc1ccc2ccccc2n1`, the growth is -17.4% (active).

As to `Cc1cccc2c(=O)c3c(sc12)c(NCCN)nc1ccccc13`, the growth was -57.3% (active).

As for `CC1=C(C(=O)Nc2ccccc2)C(c2ccc3c(c2)OCCO3)NC(=O)N1` (centres undefined), the growth was 106%.

Turning to `CN(C)c1ccc(C(=O)c2ccc(N(C)C)c(N)c2)cc1N`, the growth is -20.9% (active).

Take `Cc1ccc2oc(=O)cc(C3c4ccc([nH]4)C(c4cc(=O)oc5ccc(C)cc45)c4ccc([nH]4)C(c4cc(=O)oc5ccc(C)cc45)c4ccc([nH]4)C(c4cc(=O)oc5ccc(C)cc45)c4ccc3[nH]4)c2c1` (centres undefined): the growth was -28.6% (active).
